Records with an inconclusive call do not appear. A number with no mark means an inactive call. Calls of active or inactive are those of the source. Calls come from the whole dose curve.
Assay: qHTS assay to identify small molecule agonists of the hypoxia (HIF-1) signaling pathway - cell viability counter screen (AID 1224844); note: nearly all actives have a fitted effect of over 50% in size
Details: HRE-bla ME-180 viability, CellTiter-Glo luminescence, 17 h; series mostly up to 76.8 µM; activity change, negative = cytotoxicity: at the top concentration
Description: National Center for Advancing Translational Sciences [NCATS]
NIH Chemical Genomics Center [NCGC]
U.S. Environmental Protection Agency [EPA]
National Institutes of Environmental Health Sciences [NIEHS]
National Toxicology Program [NTP]
U.S. Food and Drug Administration [FDA]
Hypoxia-inducible factor-1 (HIF-1) is the major hypoxia-regulated transcription factor that controls cellular responses to low oxygen concentration. HIF-1 is composed of two subunits: hypoxia responsive HIF-1-alpha and constitutively expressed HIF-1-beta, which is also known as aryl hydrocarbon receptor nuclear translocator. During hypoxic conditions, HIF-1-alpha heterodimerizes with HIF-1-beta and translocates into the nucleus where the HIF-1 complex binds to the hypoxia-response element (HRE) and activates expression of target genes such as VEGF (vascular endothelial growth factor). The HIF-1 pathway is essential to normal growth and development, and is involved in the pathophysiology of cancer, inflammation, and ischemia.
Using a beta-lactamase reporter-gene under control of the hypoxia response element, a cell-based assay [CellSensor(TM) HRE-bla ME-180 from Life Technologies, Carlsbad, CA] was used to measure hypoxia-induced signaling. Tox21 10K library compounds were measured for their ability to induce the reporter gene activity. The cytotoxicity of the Tox21 compound library against HRE-bla ME-180 cell line was tested in parallel by measuring cell viability using CellTiter-Glo assay (Promega, Madison, WI) in the same assay wells.
Tox21 Assay Protocol Summary:
HRE-bla ME-180 cells were dispensed at 2,000 cells per well in 6 uL of assay medium containing 0.5% dialyzed FBS into black wall/clear-bottom 1536-well plates using a Multidrop Combi (Thermo Scientific, Waltham, MA) dispenser. After the assay plates were incubated at 37C and 5% CO2 for 5 hrs, 23 nL of compounds dissolved in DMSO, positive controls or DMSO only was transferred to each well of the assay plate using a Pintool station (Kalypsys, San Diego, CA). The assay plates were incubated at 37C and 5% CO2 for 17 hrs. One uL of LiveBLAzerTM B/G FRET substrate (CCF4-AM) (Life Technologies) was added to each well using a Flying Reagent Dispenser (FRD, Aurora Discovery, San Diego, CA). After 2 hr incubation at room temperature, fluorescence intensity (405 nm excitation, 460 nm and 530 nm emissions) was measured using an Envision plate reader (PerkinElmer, Shelton, CT). For cytotoxicity, 4 ul/well of CellTiter-Glo reagent was added into the assay plates using an FRD. After 30 min incubation at room temperature, the luminescence intensity was measured using a ViewLux plate reader (PerkinElmer).
% is set by controls: 0 for no effect and ±100 for the full control effect; potency is the fitted concentration of half-maximal effect.

SMILES	activity change, negative = cytotoxicity	Potency
Nc1nc(N)nc(Cl)n1	3.6%	–
Cc1ccccc1OP(=O)(Oc1ccccc1C)Oc1ccccc1C	-14.4%	–
Cc1c([N+](=O)[O-])c(C)c([N+](=O)[O-])c(C(C)(C)C)c1[N+](=O)[O-]	–	24.5 µM (active)
CC1CN1 (stereo not given)	-2.37%	–
O.O.O.O.O.O.O.O=S(=O)([O-])[O-].[Co+2]	6.62%	–
C[C@]12CC[C@H]3[C@@H](CCC4=CC(=O)CC[C@@H]43)[C@@H]1CC[C@@H]2OC(=O)CCc1ccco1	0.344% [at 35.3 µM]	–
CCC(C)Nc1c([N+](=O)[O-])cc(C(C)(C)C)cc1[N+](=O)[O-] (stereo not given)	2.66%	–
CNC(C)(C)Cc1ccccc1	0.533% [at 35.3 µM]	–
CCC(C)c1cccc(C(C)CC)c1O (stereo not given)	-11.1%	–
CC(Cc1ccc(OCC(=O)O)cc1)NCC(O)c1csc(C(F)(F)F)n1 (stereo not given)	-18.6%	–
O=P(Cl)(Cl)Cl	-17.4%	–
c1ccc2nc(N3CCNCC3)ccc2c1	1.44% [at 35.3 µM]	–
CCOC(=O)Cc1ccccc1	7.66%	–
C[C@H]1[C@H](c2ccc(Cl)cc2)SC(=O)N1C(=O)NC1CCCCC1	0.401%	–
Clc1ccc(C(c2ccc(Cl)cc2)C(Cl)Cl)cc1	–	49 µM (active)
S=C=NCCc1ccccc1	-6.07%	–
O=[N+]([O-])c1ccc(Cl)c(Cl)c1Cl	5.55%	–
CC(C)(C)c1ccc(OP(=O)(Oc2ccccc2)Oc2ccccc2)cc1	-11%	–
CN(C)CCc1c[nH]c2ccccc12	-18%	–
COP(=S)(NC(C)C)Oc1ccc(C)cc1[N+](=O)[O-] (stereo not given)	1.97%	–

SMILES	activity change, negative = cytotoxicity	Potency
O=C(O)CCCCCCNC1c2ccccc2CCc2ccccc21	-0.627% [at 35.3 µM]	–
ClC(Cl)C(Cl)(Cl)Cl	-0.139%	–
COc1nc(C)nc(NC(=O)NS(=O)(=O)c2ccccc2Cl)n1	2.09%	–
Nc1nc(N)c(N)c(N)n1	-25.2%	–
CN1CCc2cc3c(cc2C1O)OCO3 (stereo not given)	0.988%	–
[F][Sn]([c]1ccccc1)([c]1ccccc1)[c]1ccccc1	–	0.549 µM (active)
O=C(N[C@H]1N=C(c2ccccc2F)c2cccc3c2N(CC3)C1=O)c1cc2ccccc2[nH]1	-12.5% [at 35.3 µM]	–
CCN(CC)Cc1nccn1-c1ccc([N+](=O)[O-])cc1C(=O)c1ccccc1Cl	4.69% [at 35.3 µM]	–
CCC[CH2][Sn]([CH2]CCC)([O]C(C)=O)[O]C(C)=O	–	0.986 µM (active)
CC(C)=CC1C(C(=O)OC(C#N)c2cccc(Oc3ccccc3)c2)C1(C)C (stereo not given)	2.78%	–
O=[N+]([O-])C(Br)Br	–	43.7 µM (active)
COC(=O)N(OC)c1ccccc1COc1ccn(-c2ccc(Cl)cc2)n1	-9.39%	–
O=C(Cl)c1ccccc1F	0.0361%	–
O=NN(CCO)CCO	-7.63%	–
CC1=C2C[C@H]3[C@@H](CC=C4C[C@@H](O)CC[C@@]43C)[C@@H]2CC[C@]12O[C@@H]1C[C@H](C)CN[C@H]1[C@H]2C	-20.4% [at 35.3 µM]	–
CCN(CC)CCc1c[nH]c2ccccc12	0.345%	–
CNC(=O)/C=C(\C)OP(=O)(OC)OC	5.23%	–
Cc1c([N+](=O)[O-])cc2c(c1[N+](=O)[O-])C(C)(C)CC2(C)C	1.92%	–
Oc1ccc2[nH]cc(CCCCN3CC=C(c4ccccc4)CC3)c2c1	-0.805% [at 35.3 µM]	–
O=C(NC(=O)c1ccccc1Cl)Nc1ccc(OC(F)(F)F)cc1	-2.07%	–
